Screens from PubChem BioAssay.
In the library only some 21% were active in any assay of this set; here they are far more common.
CHX counter: counter-screen for Shiga toxin inhibitors: cycloheximide protein synthesis inhibition; cell reporter, cycloheximide protein synthesis inhibition counterscreen; AID 2314; 300,000 compounds, 12% hits; max response, %; in the data active means max response mostly above about 13%, no sharp cut-off; inactive means mostly below about 14%; further: read at 38.3 µM for the half of the compounds with a filed dose
Pf growth 96h: P. falciparum growth inhibition at 96 hours; P. falciparum luciferase reporter growth, 96 h; Potency, µM (doses to about 28.7 µM), usual class: inhibitors; 320,000 compounds, 6.9% hits; AID 504834
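Compounds incubated with erythrocytes infected by luciferase-expressing P. falciparum (2% hematocrit, 0.05% parasitemia final) for 96 hours, 37 C in 5% CO2. Growth inhibition scored as decreased luciferase luminescence.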
Shiga toxin inh: inhibitors of Shiga toxin in Vero cells; AID 2315; inhibition, % at 38.7 µM; 290,000 compounds, 9.2% hits; Vero cells, Shiga toxin protein synthesis inhibition reporter; in the data active means inhibition mostly above about 28%, no sharp cut-off; inactive means mostly below about 43%
Pf growth 48h: P. falciparum growth inhibition at 48 hours (one generation). P. falciparum luciferase growth in erythrocytes, 48 h. Potency, µM (titrated, usually from 28.7 µM), hits mostly inhibitors. 310,000 compounds, 5.9% hits
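Luminescence readout; reporter = integrated firefly luciferase in P. falciparum. RBC culture at 2% hematocrit, 0.1% parasitemia final, 37 C/5% CO2; decreased signal taken as growth inhibition.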
Large screens that a line does not name were inactive. Unless noted, the call rests on the fitted dose curve; in most records, active means well fitted inhibition curve with a large enough effect; inconclusive means small, poorly fitted or top-dose-only effect, or another doubt; inactive means no such curve, though single readings can be large or run the other way.

CCN(CC)C(=O)c1[nH]cnc1C(=O)Nc1ccc(C)cc1	none (no result: CHX counter, Shiga toxin inh)
Cc1cc(C)c2c(CC(=O)Nc3nccs3)coc2c1	CHX counter 20.1, Pf growth 96h inconclusive
O=C(CN1C(=O)c2cccnc2Oc2ccc(Cl)cc21)NC1CCCC1	Pf growth 48h inconclusive
CC(C)CCOP(N)(=O)Oc1ccccc1 (stereo unspecified)	Pf growth 96h 2.08µM
COc1cccc(CNC(=O)c2cccc(NC(=O)C3=C(C)OCCS3)c2)c1	none
CC(=O)NCCNc1ccc([N+](=O)[O-])cn1	none
Cc1ccccc1CN1CCNC(=O)C1CC(=O)NCCN1CCCCC1=O (stereo unspecified)	none
O=C(Cn1nnc(-c2ccccc2)n1)N/N=C/c1cc([N+](=O)[O-])ccc1O	Pf growth 96h 10.4µM
O=C(Nc1ccc(NC(=S)NC(=O)c2ccccc2F)cc1)c1cccs1	Pf growth 96h inconclusive, Pf growth 48h inconclusive
CCC1SC(=Nc2cccc(C)c2)NC1=O (stereo unspecified)	Pf growth 96h 10µM
CC(C)C(=O)Nc1ccc(N2CCN(C(=O)c3cccs3)CC2)cc1	Pf growth 96h inconclusive
O=C(NCc1ccco1)c1cc2sccc2n1Cc1ccccc1	CHX counter 56, Pf growth 96h 2.1µM, Shiga toxin inh 36, Pf growth 48h 12µM
Cc1c2cnn(-c3ccccc3)c(=O)c2c(C)n1CCCC(=O)N1CCN(c2ncccn2)CC1	Pf growth 96h inconclusive, Pf growth 48h inconclusive
O=C(COc1ccc(Cl)cc1)Nc1ccc(Cl)cn1	CHX counter 26 (no result: Pf growth 96h)
Cc1ccc2oc(-c3cccc(NC(=S)NC(=O)c4cccs4)c3)nc2c1	CHX counter 41, Shiga toxin inh 24
CCOc1ccc(N2C(=O)/C(=C/c3cc(OC)c(OC)c(OC)c3)N(CC(=O)OC)C2=S)cc1	Pf growth 96h inconclusive, Pf growth 48h inconclusive
COc1ccc(NC(=O)COc2ccccc2Cl)cc1S(=O)(=O)N1CCCCC1	Pf growth 96h 10.4µM, Pf growth 48h 11.7µM (no result: CHX counter, Shiga toxin inh)
Cn1c(CSCc2ccccc2)nnc1SCC(=O)Nc1nccs1	Pf growth 96h 5.86µM, Pf growth 48h inconclusive
O=C(Nc1ccncc1)c1ccc(Cl)c(S(=O)(=O)N2CCCCC2)c1	Pf growth 96h 1.9µM, Pf growth 48h inconclusive (no result: CHX counter, Shiga toxin inh)
NC(=O)Nc1ccccc1C(=O)Nc1ccc2ccccc2c1	none (no result: Shiga toxin inh)
O=C(O)CNCC1COc2ccccc2O1 (stereo unspecified)	none
Cc1cc(OCC(=O)NNC(=O)CCc2ccccc2)ccc1Br	Pf growth 96h inconclusive
CC1(C)CC(=O)C2=C(C1)NC(SCC(=O)Nc1ccccc1)=C(C#N)C2c1ccco1 (stereo unspecified)	Pf growth 48h inconclusive (no result: Pf growth 96h)
CCn1c(=O)n(CC)c2cc(N3CCCC3)c(NC(=O)c3ccccc3F)cc21	Pf growth 96h 1.31µM, Pf growth 48h inconclusive
COc1cc(C(=O)NCc2nnc(SCC(=O)N3CCCc4ccccc43)o2)cc(OC)c1OC	none
CCOc1ccc(CN(C)CC(=O)Nc2ccc(N3CCOCC3)cc2)cc1OC	none
CC(c1ccccc1)[n+]1ccccc1 (stereo unspecified)	Pf growth 96h 12µM, Pf growth 48h 9.3µM (no result: CHX counter, Shiga toxin inh)
CCOc1ccccc1C1NC(=O)c2ccccc2O1 (stereo unspecified)	Pf growth 48h inconclusive
COc1cc(/C=N/n2c(C)n[nH]c2=S)ccc1OCc1ccc(F)cc1	CHX counter 48.5, Shiga toxin inh 65.3, Pf growth 48h inconclusive
CCCCCCCNC(=O)C1(CC2CC(c3ccc(Cl)cc3)=NO2)CCN(C(=O)OC(C)(C)C)CC1 (stereo unspecified)	Pf growth 96h 5.2µM, Pf growth 48h inconclusive
COc1ccc(C(=O)NC2CCSc3ccccc32)cc1F (stereo unspecified)	CHX counter 13, Pf growth 96h inconclusive, Pf growth 48h inconclusive
COc1ccc(SC[C@H](Cc2ccccc2)N2CCN(C)CCC2=O)cc1	Pf growth 96h 10.4µM, Pf growth 48h 13.1µM
CC1CN(C(=O)CCC(=O)NCc2ccccn2)c2ccccc2O1 (stereo unspecified)	Pf growth 96h inconclusive
CCCC(=O)NC(c1ccccc1)c1ccc2cccnc2c1O (stereo unspecified)	Pf growth 96h inconclusive, Pf growth 48h 2.3µM (no result: Shiga toxin inh)
CCOCN(C(=O)CCl)c1c(C)cccc1CC	Pf growth 96h inconclusive, Pf growth 48h 13µM (no result: CHX counter, Shiga toxin inh)
CCCOc1ccc([C@@H]2C3CN(C(=O)OCC)CC=C3C(C#N)=C(N)C2(C#N)C#N)cc1OC (stereo partly specified)	Pf growth 48h 5.9µM (no result: Pf growth 96h)
O=C(COc1ccc2c(c1)OCO2)Nc1ccccc1F	CHX counter 41, Pf growth 96h inconclusive, Shiga toxin inh 108
Cc1ccc(Cl)cc1-n1c(SCC(=O)NCCC2=CCCCC2)nc2n[nH]c(C)c2c1=N	Pf growth 96h inconclusive, Pf growth 48h inconclusive
CC(=O)N1N=C(c2cccnc2)CC1c1ccccc1O (stereo unspecified)	Pf growth 96h inconclusive
CCSc1nnc(-c2ccccc2SC)o1	Pf growth 96h 8.3µM
C/C=C(\C)C(=O)NCCN1C2=NC[C@@H](Cc3ccccc3)N2C[C@H]1Cc1ccc(O)cc1	none
CCN1CCN(c2ccc(NC(=O)c3ccc(OC)c(S(=O)(=O)N4CCCC4)c3)cc2)CC1	Pf growth 96h inconclusive (no result: CHX counter, Shiga toxin inh)
CCn1ncc(C(=O)Nc2ccc(S(=O)(=O)N3CCCC3)cc2)c1C	Pf growth 96h inconclusive, Pf growth 48h inconclusive
CN(C)/C=N/N(C)c1ncccc1[N+](=O)[O-]	none
O=C(Cc1ccccc1)N[C@@H](Cc1ccc(O)cc1)C(=O)O	none
O=C(CCC(=O)Nc1cc(C(F)(F)F)ccc1Cl)N/N=C\c1cc([N+](=O)[O-])ccc1O	Pf growth 48h 13.1µM
O=C(Nc1ccccc1C(=O)O)c1ccc2ccccc2n1	CHX counter 30.3, Shiga toxin inh 124.4
COc1cccc2nc3cc(C)c(C)cc3nc12	CHX counter 59, Shiga toxin inh 59
Cc1cc(=O)n(CC(=O)Nc2cc(Cl)ccc2C)c(C(C)C)n1	none
Cc1nc(SCC(=O)c2cccs2)c2oc3ccccc3c2n1	CHX counter 56, Shiga toxin inh 136 (no result: Pf growth 96h)
Cc1ccc(N2C(=O)N3[C@H](c4ccc(Cl)cc4)[C@@H]4C(=O)N(C5CCCCC5)C(=O)[C@@H]4[C@]3(Cc3ccccc3)C2=O)cc1	CHX counter 9.7, Pf growth 96h 3.7µM, Shiga toxin inh 19.3, Pf growth 48h inconclusive
O=C(Nc1ccc2oc(-c3ccc(F)cc3)nc2c1)c1ccccc1F	Shiga toxin inh 39
